PubChem BioAssay (NCATS)
Values without a mark were called inactive. Active and inactive are the calls of the source. The call rests on the fitted dose curve; in most records, active means well fitted cell-killing curve with a large enough effect; inconclusive means small, poorly fitted or top-dose-only effect; inactive means flat fitted curve, though single readings scatter.

test: Cell Viability - LYMP1-002 - Assay at 24 hr (AID 993); settings: LYMP1-002 lymphoblastoid cells viability; series mostly up to 92.2 µM; activity change, negative = cytotoxicity: at the top concentration
Text: NIH Chemical Genomics Center [NCGC]
NIH Molecular Libraries Screening Centers Network [MLSCN]
National Institutes of Environmental Health Sciences [NIEHS]
National Toxicology Program [NTP]
We have developed a 1536-well cell-based assay for quantitative high throughput screening (qHTS) against a number of cell lines to determine in vitro cytotoxicity of small molecules. This particular assay uses a human lymphoblastoid cell line (LYMP1-002) purchased from Coriell Institute for Medical Research.
NCGC Assay Protocol Summary:
The CellTiter-Glo luminescent cell viability assay (Promega) is a homogeneous method to measure the number of viable cells in culture. The end point readout of this assay is based on quantitation of intracellular ATP, an indicator of metabolic activity, using the luciferase reaction. Luciferase catalyzes the oxidation of beetle Luciferin to oxyluciferin and light in the presence of ATP. The luminescent signal is proportional to amount of ATP present.
Using the CellTiter-Glo luminescent cell viability assay, the amount of cellular ATP was measured in the lymphoblastoid cell line with complete culture medium following compound treatment for 24 hours. The assay was performed in opaque white Kalypsys 1536-well plates. In the screen, tetraoctylammonium bromide was used as positive control. Library compounds were measured for their ability to cause acute toxicity in the cell line, as reflected by a decrease in intracellular ATP levels, in a concentration-dependent manner. […] AC50 values were determined from concentration-response data modeled with the standard Hill equation.
qHTS protocol for CellTiter Glo lymphoblastoid cellular assay
[Step] [Parameter] [Value] [Description]
1. Reagent; 5 uL; 2500 lymphoblastoid cells/well
2. Time; 5 hr; 37 C incubation
4. Controls; 23 nL; Tetraoctylammonium bromide 6.4pM to 92 uM
5. Time; 24 hr; 37 C incubation
6. Reagent; 5 uL; CellTiter Glo reagent
7. Time; 30 min; Room Temperature
8. Detection; Luminescence; Viewlux plate reader
Keywords: cell viability, cytotoxicity, lymphoblastoid cell line, luminescence, NTPHTS, NTPHTS_NCGC, NIEHS, DSSTox, MLSMR, MLSCN, NIH Roadmap, qHTS, NCGC
On the % scale 0 is the no-effect control and ±100 the full control effect.

Point of comparison: `CC(C)C(=O)Nc1ccc([N+](=O)[O-])c(C(F)(F)F)c1`, “activity change, negative = cytotoxicity” value -4.42%. Against it:
- Cn1c(=O)c2[nH]cnc2n(C)c1=O — higher, -3.03%
- Nc1c2c(nc3ccccc13)CCCC2 — lower, -9.18%
- COc1ccc(CCN(C)CCCC(C#N)(c2ccc(OC)c(OC)c2)C(C)C)cc1OC (stereo not given) — lower, -6.63%
- COc1ccc2c(c1)c(CC(=O)O)c(C)n2C(=O)c1ccc(Cl)cc1 — higher, -0.384%
- CCC1(c2ccccc2)C(=O)NCNC1=O — higher, 4.5%
- Cn1c(=O)c2c(ncn2C)n(C)c1=O — higher, 0.176%
- NS(=O)(=O)c1cc2c(cc1Cl)NCNS2(=O)=O — higher, 0.0974%
- N[C@@H](Cc1c[nH]c2ccc(O)cc12)C(=O)O — higher, -3.49%
- Cc1ccc(-c2cc(C(F)(F)F)nn2-c2ccc(S(N)(=O)=O)cc2)cc1 — lower, -6.47%
- O=c1c(-c2ccc(O)cc2)coc2cc(O)cc(O)c12 — lower, -8.45%
- Nc1ccn([C@H]2CC[C@@H](CO)O2)c(=O)n1 — higher, 0.543%
- NCCS(=O)(=O)O — higher, 1.27%
- CC(COc1ccccc1)N(CCCl)Cc1ccccc1 (stereo not given) — higher, -3.16%
- O=c1[nH]cc(F)c(=O)[nH]1 — lower, -16.1%
- Cc1cn([C@H]2C[C@H](N=[N+]=[N-])[C@@H](CO)O2)c(=O)[nH]c1=O — higher, 1.15%
- Clc1ccc(C(c2ccccc2Cl)C(Cl)Cl)cc1 (stereo not given) — lower, -4.97%
- CC(C)NCC(O)c1ccc(O)c(O)c1 (stereo not given) — lower, -5.43%

For `COc1ccc2[nH]cc(CCNC(C)=O)c2c1`, the outcome was “inactive”.
With `Cc1cn([C@H]2C=C[C@@H](CO)O2)c(=O)[nH]c1=O` the outcome was “inactive”.
